Our source for the outcome and AC50 values is PubChem BioAssay (EPA / NIEHS).

A short description of experiment [1]: Tanguay_ZF_120hpf_CIRC_legacy: (Legacy) Oregon State University Tanguay Lab 120 Hour Post-fertilization zebrafish Assay for Circulatory Malformation (AID 2283651). A digest of the protocol:
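Read-out: presence or absence of circulatory malformation at 120 hpf, scored by brightfield microscopy, fitted in the gain-of-signal direction against DMSO baseline. Wild-type 5D larvae were exposed from 6 hpf after enzymatic chorion removal.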

A short description of experiment [2]: Tanguay_ZF_120hpf_TRUN_legacy: (Legacy) Oregon State University Tanguay Lab 120 Hour Post-fertilization zebrafish Assay for Truncated Body (AID 2283655). A digest of the protocol: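 Tropical 5D wild-type embryos, dechorionated with pronase at 4 hpf, were placed singly in wells at 6 hpf and statically exposed at 28C until 120 hpf, final DMSO 0.64%. Truncated body was scored present/absent by brightfield microscopy.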

Experiment [3] can be described thus: Tanguay_ZF_120hpf_NC_legacy: (Legacy) Oregon State University Tanguay Lab 120 Hour Post-fertilization zebrafish Assay for Notochord and Tail Malformation (AID 2283656). Summed up: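 Dechorionated Tropical 5D wild-type zebrafish embryos, one per well from 6 hpf, statically exposed to 120 hpf at 28C in 0.64% DMSO final. Notochord distortion scored present/absent by brightfield; dead embryos excluded.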

Experiment [4] in a line: Tanguay_ZF_120hpf_PIG_legacy: (Legacy) Oregon State University Tanguay Lab 120 Hour Post-fertilization zebrafish Assay for Pigmentation Malformation (AID 2283650). A digest of the protocol: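 Tropical 5D wild-type zebrafish embryos, dechorionated with pronase at 4 hpf, were exposed singly from 6 hpf to 120 hpf statically at 28C in sealed, dark plates with 0.64% DMSO; pigmentation scored present/absent by brightfield microscopy, fitted against DMSO.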

Experiment [5] is described as follows: Tanguay_ZF_120hpf_SWIM_legacy: (Legacy) Oregon State University Tanguay Lab 120 Hour Post-fertilization zebrafish Assay for Swim Bladder Malformation (AID 2283654).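 Also: swim bladder malformation in each larva scored yes or no under brightfield.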 Summed up: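 Dechorionated Tropical 5D wild-type embryos, placed singly from 6 hpf, were statically exposed at 28C to 120 hpf with 0.64% DMSO final; swim bladder malformation was scored present/absent by brightfield microscopy, gain of signal relative to DMSO controls.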

Read-out in experiment [6]: Broad substrate specificity ATP-binding cassette transporter ABCG2 (Homo sapiens) (UniProt Q9UNQ0)
The experiment in a line: CLD_ABCG2_6hr: CellzDirect (CLD) Gene Expression Assay for ABC Transporter (ABCG2) at 6 hours (AID 2283660). Summed up:
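Primary human hepatocytes dosed daily with chemicals at multiple concentrations (0.2% DMSO vehicle), harvested 6 h after dosing. ABCG2 mRNA induction read by quantitative nuclease protection assay (qNPA) chemiluminescence; gain of signal fitted against DMSO baseline.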

Read-out in experiment [7]: solute carrier (SLC22A6), SLC22A6 (gene 9356)
The experiment in a line: LTEA_HepaRG_SLC22A6: Life Technologies and Expression Analysis (LTEA) Assay for solute carrier (SLC22A6) using HepaRG (AID 2283653; active = hit-call score of the fitted dose curve at least 0.9, where 1 is the maximum; inactive = score below 0.9). The note with it: mRNA level, 48 h; actives raise or lower the signal. Summed up: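 Differentiated human HepaRG cells were exposed for 48 h in serum-free induction medium to eight concentrations (top 100 uM, half-log steps, 0.5% DMSO), in duplicate. SLC22A6 mRNA was quantified by qRT-PCR, normalised to ACTB, GAPDH and POLR2A, and fitted bidirectionally against DMSO.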

Read-out in experiment [8]: solute carrier (SLC10A1), SLC10A1 (gene 6554)
The experiment can be described thus: LTEA_HepaRG_SLC10A1: Life Technologies and Expression Analysis (LTEA) Assay for solute carrier (SLC10A1) using HepaRG (AID 2283657; active = hit-call score of the fitted dose curve at least 0.9, where 1 is the maximum; inactive = score below 0.9). The note with it: mRNA level, 48 h; actives raise or lower the signal. A digest of the protocol:
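Differentiated HepaRG cells were plated 48 h, then exposed in serum-free induction medium for 48 h to 8 concentrations (top 100 uM, half-log steps, 0.5% DMSO). SLC10A1 mRNA was quantified by qRT-PCR normalized to ACTB, GAPDH, POLR2A; bidirectional fit versus DMSO.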

Read-out in experiment [9]: kallikrein-3 (KLK3), KLK3 (gene 354)
The experiment in a line: LTEA_HepaRG_KLK3: Life Technologies and Expression Analysis (LTEA) Assay for kallikrein-3 (KLK3) using HepaRG (AID 2283652; active = hit-call score of the fitted dose curve at least 0.9, where 1 is the maximum; inactive = score below 0.9). The note with it: mRNA level, 48 h; actives raise or lower the signal. Here is the method:
LTEA_HepaRG is a cell based, multiplexed-readout assay that uses HepaRG, a human liver cell line, with measurements taken at 48 hours after chemical dosing on a 96-well plate.LTEA_HepaRG_KLK3 is one of 102 assay component(s) measured in the LTEA HepaRG cell culture assay. It is a marker of Cellular remodeling.Data from the assay component LTEA_HepaRG_KLK3 was analyzed into 1 endpoint. This assay endpoint, LTEA_HepaRG_KLK3, was analyzed with bidirectional fitting relative to DMSO as the negative control and baseline of activity. Using a type of inducible reporter, measures of mRNA induction for gain or loss-of-signal activity can be used to understand regulation of transcription factor activity. To generalize the intended target to other relatable targets, this assay endpoint is annotated to the protease intended target family, where the subfamily is Cellular remodeling.
A total of 1060 chemcials from the ToxCast library were tested in eight-point concentration-response experiments. Cell culture and cytotoxicity assays were conducted at Thermo Fisher Scientific's Custom Services facility (Madison, WI). A single lot of human HepaRG cells (Thermo Fisher Scientific, Frederick, MD) was used for the cell culture experiments. 96-well format collagen type I coated plates of human HepaRG cells were prepared using established methods. Briefly, cryopreserved HepaRG cells were thawed, plated at a density of approximately 100,000 cells/well in HepaRG Thaw, Plate, and General Purpose media (HPRG770, Thermo Fisher Scientific), and incubated for 48 hours. […] Fluidigm's 96.96 Dynamic ArrayTM (Fluidigm, Amsterdam, the Netherlands) technology was used for gene expression analyses by quantitative reverse transcription polymerase chain reaction (qRT-PCR, performed by Quintiles/Expression Analysis, Durham, NC)89. […]

“And” between values parts separate entries of the source, which are not always exact repeats. Identical values can stand only once. Records with an inconclusive call do not appear. More than one record can exist for a structure, and the calls need not agree. The source made the active and inactive calls. The calls were made as follows, unless noted: active = hit-call score of the fitted dose curve at least 0.9, where 1 is the maximum; inconclusive = response in the unintended direction; inactive = score below 0.9.

Sequence of Broad substrate specificity ATP-binding cassette transporter ABCG2 (Homo sapiens) (Q9UNQ0 whole entry, looked up): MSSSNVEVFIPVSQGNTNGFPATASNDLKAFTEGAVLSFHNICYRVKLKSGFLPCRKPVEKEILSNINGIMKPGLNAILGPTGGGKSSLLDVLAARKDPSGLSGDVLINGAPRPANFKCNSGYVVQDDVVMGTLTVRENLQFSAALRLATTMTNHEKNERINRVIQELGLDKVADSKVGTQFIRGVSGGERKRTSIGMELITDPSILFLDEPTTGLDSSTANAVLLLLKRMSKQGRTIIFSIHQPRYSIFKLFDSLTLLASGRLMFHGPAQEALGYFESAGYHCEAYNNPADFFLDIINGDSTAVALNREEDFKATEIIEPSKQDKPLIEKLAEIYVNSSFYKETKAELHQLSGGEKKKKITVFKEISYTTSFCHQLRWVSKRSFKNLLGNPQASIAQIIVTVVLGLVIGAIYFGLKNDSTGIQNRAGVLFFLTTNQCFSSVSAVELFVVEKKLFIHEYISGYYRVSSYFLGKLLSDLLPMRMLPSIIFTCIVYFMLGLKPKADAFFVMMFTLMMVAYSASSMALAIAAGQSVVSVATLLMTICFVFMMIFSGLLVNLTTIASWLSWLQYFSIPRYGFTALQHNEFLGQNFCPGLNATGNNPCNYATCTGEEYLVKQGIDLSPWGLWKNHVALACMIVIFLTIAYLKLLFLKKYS

Consider `O=C(Nc1ccccc1)Nc1cnns1`, for which the molecule was called inactive in [1], in experiment [2] and in experiment [3].

With `O=C(O)C(F)(F)C(F)(F)C(F)(F)C(F)(F)C(F)(F)C(F)(F)C(F)(F)F`, the result in [4], in [1], in experiment [5], in [2], in experiment [3] and in experiment [6] was inactive.

Consider `O=C(NC(=O)c1c(F)cccc1F)Nc1ccc(OC(F)(F)C(F)OC(F)(F)F)c(Cl)c1` (stereo unspecified), for which the molecule was classed as inactive in experiment [1], in experiment [2] and in experiment [3].

With `ClC1C(Cl)C(Cl)C(Cl)C(Cl)C1Cl` (stereo unspecified), the call in [1], in [7], in [2], in experiment [3], in [8] and in [6] was inactive.

As a reminder, the AC50 is the concentration at which the activity in the assay is half-maximal. For the molecule `CCCN(CCOc1c(Cl)cc(Cl)cc1Cl)C(=O)n1ccnc1`, the molecule was called inactive in [4], in experiment [1], in experiment [7], in experiment [2] and in experiment [3]. The AC50 in experiment [8] is 35.9 µM (active).

With `CN1CSC(=S)N(C)C1`, the result in experiment [1], in [9], in [7], in experiment [2], in experiment [8] and in experiment [6] was inactive. The concentration at half-maximal activity (AC50) in experiment [3] was 6.95 µM (active).

Regarding `CCOC1Oc2ccc(OS(C)(=O)=O)cc2C1(C)C` (stereo unspecified), the result in [4], in [1], in experiment [9], in experiment [7] and in experiment [2] was inactive. Besides, in experiment [8], the AC50 was 84.8 µM (active).

For `CC1(c2ccc(Oc3ccccc3)cc2)OC(=O)N(Nc2ccccc2)C1=O` (stereo unspecified), the call in [1], in experiment [2], in experiment [3] and in [6] was inactive.

With `Clc1ccccc1-c1nnc(-c2ccccc2Cl)nn1`, the outcome in experiment [1], in experiment [2], in [3] and in experiment [6] was inactive.

`CCCN(CCC)c1c([N+](=O)[O-])cc(C(F)(F)F)cc1[N+](=O)[O-]`: the molecule was classed as inactive in experiment [1], in experiment [7], in experiment [2], in experiment [3], in [8] and in experiment [6].

On to `Cc1[nH]c(=O)n(C(C)(C)C)c(=O)c1Cl`, for which the call in experiment [1], in experiment [7], in experiment [2] and in [3] was inactive. For the same molecule, the half-maximal activity concentration (AC50) in experiment [8] was 50 µM (active).

Regarding `O=[N+]([O-])/N=C1\NCCN1Cc1ccc(Cl)nc1`, the result in experiment [4], in [1], in [2], in [3] and in experiment [6] was inactive.

`CC(C)(C)C(O)C(Oc1ccc(Cl)cc1)n1cncn1` (stereo unspecified): the AC50 in [1] was 40.6 µM (active); in experiment [2], 32.2 µM (active) and 47.2 µM (active). Besides, the call in [1], in experiment [2], in experiment [3] and in [6] was inactive.

`COP(=S)(OC)Oc1ccc([N+](=O)[O-])cc1`: the call in experiment [1], in [2], in experiment [3] and in [6] was inactive.

In the case of `O=S(=O)(O)C(F)(F)C(F)(F)C(F)(F)C(F)(F)C(F)(F)C(F)(F)C(F)(F)C(F)(F)F`, the concentration at half-maximal activity (AC50) is 42.5 µM (active) in experiment [1]; 10.6 µM (active) and 21.2 µM (active) in [2]. Besides, the molecule was called inactive in [1], in experiment [2] and in experiment [3].

As to `CNC(=O)/C=C(\C)OP(=O)(OC)OC`, the molecule was called inactive in experiment [1], in [2], in experiment [3] and in experiment [6].

For `O=[N+]([O-])c1c(Cl)c(Cl)c(Cl)c(Cl)c1Cl`, the result in experiment [1], in experiment [2], in [3] and in [6] was inactive.

With `COP(=S)(OC)Oc1ccc(SC)c(C)c1`, the outcome in experiment [1], in experiment [2] and in experiment [3] was inactive.

Consider `CNC(=O)Oc1ccccc1OC(C)C`, for which the molecule was classed as inactive in experiment [1], in [2], in [3] and in experiment [6].
